Assay outcomes deposited in PubChem BioAssay by National Center for Advancing Translational Sciences (NCATS).
Hits are enriched below; roughly 19% of the tested compounds scored in any of these assays.
HT1080NT lethal – qHTS for induction of synthetic lethality in tumor cells producing 2HG: qHTS for the HT-1080-NT fibrosarcoma cell line; HT-1080-NT fibrosarcoma viability, CellTiter-Glo ATP luminescence, 48 h; Potency, µM (titrated, usually from 46.1 µM), for inactives: top-dose activity, negative = less viability, hits mostly cytotoxic; 360,000 compounds, 1.6% hits;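 note: NT is the 2HG producing partner of a matched IDH1 knockdown line; 0% = DMSO-treated cells and -100% = media-only wells without cells; nearly all actives have a fitted effect of over 55% in size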
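750 cells/well, RPMI + 5% FBS; 2 h settle, compound pin-transfer, 48 h at 37 degrees C. CellTiter-Glo 10 min RT, luminescence. Normalized to DMSO and media-only wells.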
KB-3-1 cytotox – qHTS assay for MDR1-selective chemotherapeutics: Primary screen using the parental adenocarcinoma cell KB-3-1; 400,000 compounds, 1.4% hits; AID 1347075, 2019; Potency, µM (titrated, usually from 46.1 µM), hits mostly cytotoxic; KB-3-1 viability, CellTiter-Glo ATP luminescence, 72 h; note: nearly all actives have a fitted effect of over 60% in size
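Cytotoxicity in the drug-sensitive parental line KB-3-1 was scored as loss of CellTiter-Glo luminescence following 72 h incubation with compound. Values come from curve fitting of normalized concentration-response data.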
KB-V1 MDR tox – qHTS assay for MDR1-selective chemotherapeutics: Primary screen using the drug-selected MDR subline cells KB-V1; KB-V1 MDR cells viability, CellTiter-Glo, 72 h; Potency, µM (top dose mostly 46.1 µM), hits mostly cytotoxic; 400,000 compounds, 3.4% hits; AID 1347076, 2019; note: nearly all actives have a fitted effect of over 60% in size
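Luminescent ATP read-out (CellTiter-Glo, 10 min) measures survival of drug-selected KB-V1 MDR cells after 72 h, 37 degrees C compound exposure. Medium: phenol-red-free DMEM, 10% FBS. Values from fitted concentration-response curves.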
HT1080 IDH1KD tx – qHTS for induction of synthetic lethality in tumor cells producing 2HG: qHTS for the HT-1080-IDH1KD cell line | 360,000 compounds, 2% hits | HT-1080 IDH1 knockdown viability, ATP luminescence, 48 h | Potency, µM (top dose mostly 46.1 µM), without a hit: at the top dose activity, negative = toxicity, most hits filed as cytotoxic;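 note: 0% = DMSO wells and -100% = cell-free medium wells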
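% activity derives from luminescence (CellTiter-Glo), normalised to DMSO and no-cell wells. HT-1080-IDH1KD cells, 750/well, had 48 h compound exposure at 37 °C.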
DT40 TDP1 CPT – qHTS for Inhibitors of human tyrosyl-DNA phosphodiesterase 1 (TDP1): qHTS in cells in presence of CPT. chicken DT40 Tdp1-/-;hTDP1 cells + 20 nM CPT, ATP luminescence, 48 h. Potency, µM (highest dose often 46.2 µM), without a hit: at the top dose activity change, negative = growth inhibition, usual class: inhibitors. 420,000 compounds, 12% hits. AID 686979, 2013; note: nearly all actives have a fitted effect of over 55% in size
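Chicken DT40 Tdp1-/- cells complemented with human TDP1, 400 cells/well, exposed to compounds plus 20 nM camptothecin for at least 48 h at 37 C; viability read as ATP content by CellTiter-Glo luminescence.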
TDP1 cell noCPT – qHTS for Inhibitors of human tyrosyl-DNA phosphodiesterase 1 (TDP1): qHTS in cells in absence of CPT. DT40 Tdp1-/- hTDP1 cells, no CPT, ATP luminescence, 48 h. AID 686978, 2013. 420,000 compounds, 15% hits. Potency, µM (highest dose often 46.2 µM), inactives show at the highest dose activity change, negative = growth inhibition, most hits filed as inhibitors; note: nearly all actives have a fitted effect of over 55% in size
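Cells were dispensed at 400 per well, compounds added by pin tool, plates incubated ≥48 hr at 37 °C, then CellTiter-Glo added for 30 min at room temperature before luminescence reading. Line: DT40 Tdp1-/- complemented with hTDP1; camptothecin omitted.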
* hit, by the source's call; i = inactive; ? = inconclusive; . = no result shown; [ ] = another dose, or the depositor's remark. Calls come from the whole dose curve; as a rule, active = well fitted curve in the direction sought with a large enough effect; inconclusive = small, poorly fitted or top-dose-only effect, or another doubt; inactive = no such curve, though single readings can be large; an effect the other way counts as inactive or inconclusive. Unless noted, % is set by controls: 0 for no effect and ±100 for the full control effect; potency is the fitted concentration of half-maximal effect.

SMILES	HT1080NT lethal	KB-3-1 cytotox	KB-V1 MDR tox	HT1080 IDH1KD tx	DT40 TDP1 CPT	TDP1 cell noCPT
Cc1c(C(=O)NCCc2ccncc2)cnn1-c1nccc(-c2ccccc2C(F)(F)F)n1	.	.	.	.	?	-57%
COc1ccc(S(=O)(=O)NCC(c2ccco2)N2CCN(c3ccc(F)cc3)CC2)cc1C (stereo not given)	.	.	.	.	16µM*	23µM*
CCC(=O)c1ccc(OCC(=O)OCC(=O)Nc2sccc2C(N)=O)cc1	1%	i	i	0%	2%	-2%
O=C(Cn1nc(-c2ccc(Cl)cc2)c2ccccc2c1=O)Nc1cccc(C(F)(F)F)c1	.	i	i	.	?	?
COc1cccc(CNCC2CCCO2)c1 (stereo not given)	-1%	i	i	4%	-10%	10%
Cc1nc(NCc2ccccn2)c2c3c(sc2n1)CCCC3	-25%	i	i	-21%	?	21µM*
CCCCCCSc1nnc(-c2cnn(-c3ccccc3)c2-n2cccc2)n1C	18µM*	i	i	?	?	21µM*
O=C(NCCCN1CCOCC1)c1ccc2c(c1)N(Cc1c(F)cccc1Cl)C(=O)c1ccccc1S2	-6%	i	i	0%	?	?
O=C(NC1CC1)c1sc2cc([N+](=O)[O-])ccc2c1Cl	20%	i	i	11%	-6%	?
COc1ccc(N2CC(NC(=O)COc3ccccc3C)CC2=O)cc1OC (stereo not given)	.	i	i	.	-5%	?
COc1ccc(NC(=O)c2cncn2-c2ccccc2)cc1	11%	i	i	7%	9%	-10%
Brc1ccc[n+](CCc2ccccc2)c1	.	i	i	.	-7%	-24%
COc1ccc(S(=O)(=O)CCC(=O)N2CCN(c3ccc(C(C)=O)cc3)CC2)cc1	5%	i	i	-9%	?	15µM*
O=C(NCCc1ccccc1Cl)c1ccc2c(c1)nc1n2CCOC1	.	i	i	.	12%	-18%
Cc1cc(C)c(O)c(-c2cc(C(=O)NCc3ccccc3)[nH]n2)c1	?	i	i	?	18µM*	?
COc1ccccc1N1CCN(c2nc3ccccc3n3cnnc23)CC1	.	i	?	.	?	21µM*
CCCCN(C=O)c1c(CC)nc2c(OCCOc3ccc(F)cc3)cccn12	4%	i	i	-21%	?	16µM*
O=C1Nc2ccc(Br)cc2C1(O)c1ccccc1 (stereo not given)	-5%	i	i	6%	3%	0%
Cc1cc(O)c2/c(=N\N)c(-c3csc(C)n3)coc2c1	7%	i	?	9%	7%	-12%
Cc1cnc(N=Nc2ccccc2)[nH]1	4%	i	i	?	?	?
O=C(/C=C/c1ccccc1)NC(=S)Nc1ccc(CN2CCOCC2)cc1	?	i	?	?	?	18µM*
Cc1cccc(-c2noc(CN(C(=O)c3ccc(C)c(C)c3)C(C)C)n2)c1	.	?	?	.	5.2µM*	3.7µM*
O=C(COc1ccccc1)N=C1SC2CS(=O)(=O)CC2N1c1ccc(F)cc1F (stereo not given)	0%	i	i	-16%	-14%	-1%
Cc1ccccc1C(=O)OCc1cc(=O)n2nc(-c3cccs3)sc2n1	.	i	i	.	-21%	-13%
COc1ccccc1N1CCN(c2nc(CNC(=O)c3ccc4c(c3)OCO4)nc3ccccc23)CC1	.	.	.	.	18µM*	13µM*
SMILES	HT1080NT lethal	KB-3-1 cytotox	KB-V1 MDR tox	HT1080 IDH1KD tx	DT40 TDP1 CPT	TDP1 cell noCPT
Cc1cccc(CNc2ccnc(-c3ccccc3CN(C)C)n2)c1	.	.	.	.	13µM*	7.3µM*
COc1ccc(CNC(=O)CSc2nnnn2Cc2ccccc2)cc1	?	16µM*	?	?	?	?
COc1ccc(OC)c(CC2C(=O)Nc3ccc(Br)cc32)c1 (stereo not given)	.	.	.	.	10µM*	7.3µM*
CNC(=O)c1ccccc1NC(=O)c1cccc(S(=O)(=O)N2CCC(C)CC2)c1	-9%	i	?	-11%	21µM*	16µM*
COc1ccc(NC(=O)c2cc3c(=O)n(Cc4ccco4)ccc3nc2C)c(OC)c1	.	.	.	.	-17%	?
NC(=O)[C@H]1CC2(CC(c3cccc(NC(=O)COc4ccc(Cl)cc4)c3)=NO2)CN1C(=O)Cc1ccc([N+](=O)[O-])cc1 (stereo not given in full)	?	i	?	-16%	13µM*	16µM*
CCOc1ccc2nc(NC(=O)C3=NN(c4ccccc4)C(=O)CC3)sc2c1	-2%	i	i	-1%	?	26µM*
COc1ccc(C(=O)CC(=O)C(=O)Nc2cccc([N+](=O)[O-])c2C)cc1	-27%	i	i	-17%	21µM*	16µM*
O=C(CN1CCN(c2ccccc2O)CC1)Nc1cc(S(=O)(=O)N2CCCC2)ccc1Cl	-14%	i	i	-13%	16µM*	?
COc1ccc(NC(=O)c2cccs2)cn1	?	i	?	26%	-14%	-14%
Cc1cccc(NC(=O)c2ccccc2[N+](=O)[O-])n1	18%	i	i	7%	-1%	9%
CCC(=O)Nc1ccccc1-c1nc2ccccc2n(C(C)C(=O)Nc2cccc(Cl)c2C)c1=O (stereo not given)	.	?	i	.	?	?
C=CCSc1nnc(N2C(=O)C(O)=C(C(=O)c3ccco3)C2c2ccccc2F)s1 (stereo not given)	-14%	i	i	?	-44%	4%
O=C(COc1ccccc1C(=O)Nc1ccccc1)NCCCCc1ccccc1	-11%	.	.	-24%	?	18µM*
O=C(O)C1CCCCC1C(=O)Nc1cccc2ccccc12 (stereo not given)	3%	i	i	0%	16µM*	8.2µM*
